Source: PubChem BioAssay (Tox21)
Inconclusive results are not listed. A number with no mark means an inactive call. Activity calls are given as the source filed them. Calls come from the whole dose curve; as a rule, active = well fitted cell-killing curve with a large enough effect in the repeat runs; inconclusive = weak or mixed curves, or effect the other way; inactive = flat fitted curve, though single readings scatter.
% is set by controls: 0 for no effect and ±100 for the full control effect; potency is the fitted concentration of half-maximal effect.

Test: qHTS RealTime-Glo MT Cell Viability Assay in HepG2 cells - 0 hour (AID 1224889); note: nearly all actives have a fitted effect of over 50% in size
Conditions: RealTime-Glo luminescence; series mostly up to 76.8 µM; activity change, negative = cytotoxicity: at the top concentration
Description: U.S. Tox21 Program National Center for Advancing Translational Sciences [NCATS] NIH Chemical Genomics Center [NCGC] U.S. Environmental Protection Agency [EPA] National Institutes of Environmental Health Sciences [NIEHS] National Toxicology Program [NTP] U.S. Food and Drug Administration [FDA] Tox21 Assay Overview: Measure of cell viability is critical in the cell-base assay. Analysis of cell viability is necessary for the characterization of cell responses to cytotoxic drugs and environmental stress. A RealTime-Glo MT Cell Viability Assay to monitor cell viability in real time of continues cell culture during 40 hours of compound treatment was used to screen Tox21 10K library compounds in HepG2 cells. The RealTime-Glo MT Cell Viability Assay is a nonlytic, homogeneous, bioluminescent method to measure cell viability in real time using a simple, plate-based method. The assay involves adding NanoLuc luciferase and a cell-permeant prosubstrate to cells in culture. Viable cells reduce the proprietary prosubstrate to generate a substrate for NanoLuc luciferase. This substrate diffuses from cells into the surrounding culture medium, where it is rapidly used by the NanoLuc Enzyme to produce a luminescent signal. The signal correlates with the number of viable cells, making the assay well suited for cytotoxicity studies.
Tox21 Assay Protocol Summary: The mixture of HepG2 cell suspension and reagents were dispensed at 600cells/6 ul/well in 1536-well tissue culture treated black solid bottom plates using a Multidrop dispenser. After the assay plates were incubated at a 37 C/5% CO2 incubator for 5 hours, 23 nL of compounds dissolved in DMSO, positive and negative controls was transferred to the assay plate by a pintool work station. The plates were incubated at 37 C for 40 hours. The luminescence intensity were measured at 0h, 8h, 16h, 24h, 32h and 40h time points using ViewLux plate reader during compound treatment.
In the case of `Nc1ccccc1O`, the “activity change, negative = cytotoxicity” value is reported as -1.27%.
In the case of `Oc1ccc(N=Nc2ccccc2)cc1`, the “activity change, negative = cytotoxicity” value is reported as 15.5%.
In the case of `Cc1[nH]cnc1C[C@H]1CCc2c(C)c3ccccc3n2C1=O`, the “activity change, negative = cytotoxicity” value is reported as 8.03%.
With `CC(=O)N1CCN(c2ccc(OC[C@H]3CO[C@](Cn4ccnc4)(c4ccc(Cl)cc4Cl)O3)cc2)CC1` the Potency was 24.5 µM (active).
In the case of `N#CC1(c2ccc(F)cc2)CCC(=O)CC1`, the “activity change, negative = cytotoxicity” value is reported as -0.891% [at 35.3 µM].
In the case of `Nc1ccc2c3c(cccc13)-c1ccccc1-2`, the “activity change, negative = cytotoxicity” value is reported as 5.95%.
In the case of `O=Cc1cc(O)ccc1Br`, the “activity change, negative = cytotoxicity” value is reported as 2.35%.
For `CCC(N)(CO)CO`, the “activity change, negative = cytotoxicity” value was 1.87%.
For `Cc1ccc(O)c(C(C)(C)C)c1`, the Potency was “inactive”.
In the case of `CC(C)(C)NC(=O)[C@@H]1C[C@@H]2CCCC[C@@H]2CN1C[C@@H](O)[C@H](Cc1ccccc1)NC(=O)[C@H](CC(N)=O)NC(=O)c1ccc2ccccc2n1`, the “activity change, negative = cytotoxicity” value is reported as -8.57%.
In the case of `O=[N+]([O-])c1cc(Cl)c(Cl)c(Cl)c1Cl`, the “activity change, negative = cytotoxicity” value is reported as 0.671%.
With `CC(C)(C)C(=O)OCOC(=O)[C@@H]1N2C(=O)[C@@H](NC(=O)[C@H](N)c3ccccc3)[C@H]2SC1(C)C` the “activity change, negative = cytotoxicity” value was 3.59% [at 35.3 µM].
In the case of `ON=C1CCCC1`, the “activity change, negative = cytotoxicity” value is reported as -1.71%.
In the case of `CC/C(=C(\c1ccc(O)cc1)c1ccc(OCCN(C)C)cc1)c1ccccc1`, the “activity change, negative = cytotoxicity” value is reported as -5.74%.
In the case of `CCC1OCC(COc2ccc(Oc3ccccc3)cc2)O1` (stereo not given), the “activity change, negative = cytotoxicity” value is reported as -0.178%.
With `O=C(O)c1ccc(Cl)c(Cl)c1` the “activity change, negative = cytotoxicity” value was -0.944%.
In the case of `Clc1ccc2cc3ccccc3cc2c1`, the “activity change, negative = cytotoxicity” value is reported as 6.35%.
For `CCc1oc2ccccc2c1C(=O)c1cc(Br)c(O)c(Br)c1`, the “activity change, negative = cytotoxicity” value was -3.98% [at 35.3 µM].
With `CC1=C(/C=C/C(C)=C/C=C/C(C)=C/C=O)C(C)(C)CCC1` the “activity change, negative = cytotoxicity” value was -1.12%.
For `Oc1cc2ccccc2c2ccccc12`, the “activity change, negative = cytotoxicity” value was -9.51%.
With `N=C1C=CC(=C(c2ccc(N)cc2)c2ccc(N)cc2)C=C1` the “activity change, negative = cytotoxicity” value was -24.9%.
With `Cc1cc(=O)oc2cc(N(C)C)ccc12` the “activity change, negative = cytotoxicity” value was -21.4%.
With `O=CC=C(c1ccccc1)c1ccccc1` the “activity change, negative = cytotoxicity” value was -13.4%.
For `Cc1c(C)c2c(c(C)c1O)CCC(C)(COc1ccc(CC3SC(=O)NC3=O)cc1)O2` (stereo not given), the Potency was “inactive”.
In the case of `COCCCC/C(=N\OCCN)c1ccc(C(F)(F)F)cc1`, the “activity change, negative = cytotoxicity” value is reported as 21.4% [at 35.3 µM].
In the case of `S=c1[nH]c2ccccc2s1`, the “activity change, negative = cytotoxicity” value is reported as -0.261%.
In the case of `CCC(C)(C)C1CCCCC1OC(C)=O` (stereo not given), the “activity change, negative = cytotoxicity” value is reported as -0.509%.
With `CC(=O)OCC(C)OC(C)=O` (stereo not given) the “activity change, negative = cytotoxicity” value was -0.939%.
For `O=[N+]([O-])c1cc([N+](=O)[O-])c2ccc(S(=O)(=O)O)cc2c1O`, the “activity change, negative = cytotoxicity” value was -20.6%.
In the case of `CCCN(CCC)C(=O)C(CCC(=O)OCCCN1CCN(CCOC(=O)Cc2c(C)n(C(=O)c3ccc(Cl)cc3)c3ccc(OC)cc23)CC1)NC(=O)c1ccccc1` (stereo not given), the “activity change, negative = cytotoxicity” value is reported as -4.38% [at 35.3 µM].
In the case of `CCCCN(CCCC)C(=O)N(CCCC)CCCC`, the “activity change, negative = cytotoxicity” value is reported as 1.41%.
With `CCCCCCCCCCC=O` the “activity change, negative = cytotoxicity” value was 6.55%.
For `CCC(Cl)C(Cl)C(Cl)CC(Cl)C(Cl)C(C)Cl` (stereo not given), the “activity change, negative = cytotoxicity” value was 1.1%.
For `O=C(Nc1cccc([N+](=O)[O-])c1)c1cc2ccccc2cc1O`, the “activity change, negative = cytotoxicity” value was -9.61%.
With `CN1CCC(Nc2ncc3ncnc(Nc4ccc(F)c(Cl)c4)c3n2)CC1` the “activity change, negative = cytotoxicity” value was 7.73% [at 35.3 µM].
Work on `C[n+]1cc2c3c(ccc2c2ccc4cc5c(cc4c21)OCO5)OCO3` yielded an activity change, negative = cytotoxicity of -1.39% [at 15.8 µM].
In the case of `CCCCC(CC)COP(=O)(O)OCC(CC)CCCC` (stereo not given), the Potency is reported as “inactive”.
In the case of `CS(=O)(=O)CCNCc1ccc(-c2ccc3ncnc(Nc4ccc(OCc5cccc(F)c5)c(Cl)c4)c3c2)o1`, the Potency is reported as 8.49 µM (active).
In the case of `CCCCCCCCCCCC(=O)NCCCN(C)C`, the “activity change, negative = cytotoxicity” value is reported as 21.9%.
With `CCCCCCCC/C=C/CCCCCCCC1=NCCN1CCO` the “activity change, negative = cytotoxicity” value was 27.9%.
